Measured values as given in PubChem BioAssay AID1159580 (chemical genetic matrix, 2015).
The campaign covered roughly 5,500 compounds. About 2,000 (36%) were called active. About 18% were inconclusive and are not listed. No stated cut-off is given here; in the data, active means normalized growth mostly below about 0.91 (no sharp cut-off); inconclusive means no clear call, values can overlap the other calls; inactive means mostly above about 0.92. The list shows a part of the results.

Experiment: chemical genetic growth profiling, strain panel (AID 1159580);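 further: tested at 20 µM; growth read once vehicle control cultures reached saturation at 30 °C; 1 = growth at the plate median or of vehicle wells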
Settings: growth OD

Measured: normalized growth

COc1cc(C(=O)O)cc(OC)c1OC
inactive: S. cerevisiae deletion strains, locus YAL013W, strain DEP1, stronger effect = lower value 1.02 | S. cerevisiae deletion strains, locus YBR021W, strain FUR4, stronger effect = lower value 1.01 | S. cerevisiae deletion strains, locus YBR229C, strain ROT2, stronger effect = lower value 1.01 | S. cerevisiae deletion strains, locus YCL029C, strain bik1, stronger effect = lower value 1.04 | S. cerevisiae deletion strains, locus YDL035C, strain GPR1, stronger effect = lower value 1.04 | S. cerevisiae deletion strains, locus YDL074C, strain BRE1, stronger effect = lower value 1.05 | S. cerevisiae deletion strains, locus YDL101C, strain DUN1, stronger effect = lower value 1.02 | S. cerevisiae deletion strains, locus YDL134C, strain PPH21, stronger effect = lower value 1.01 | S. cerevisiae deletion strains, locus YDL185W, strain tfp1, stronger effect = lower value 1.03 | S. cerevisiae deletion strains, locus YDL192W, strain arf1, stronger effect = lower value 1.02 | S. cerevisiae deletion strains, locus YDR101C, strain arx1, stronger effect = lower value 1.02 | S. cerevisiae deletion strains, locus YDR162C, strain NBP2, stronger effect = lower value 1.02 | S. cerevisiae deletion strains, locus YDR318W, strain mcm21, stronger effect = lower value 1.02 | S. cerevisiae deletion strains, locus YDR388W, stronger effect = lower value 1.03 | S. cerevisiae deletion strains, locus YDR502C, strain sam2, stronger effect = lower value 1.02 | S. cerevisiae deletion strains, locus YEL061C, strain CIN8, stronger effect = lower value 1.01 | S. cerevisiae deletion strains, locus YER110C, stronger effect = lower value 1.03 | S. cerevisiae deletion strains, locus YER155C, strain BEM2, stronger effect = lower value 1.01 | S. cerevisiae deletion strains, locus YER167W, strain BCK2, stronger effect = lower value 1.03 | S. cerevisiae deletion strains, locus YGL078C, strain dbp3, stronger effect = lower value 1.03 | S. cerevisiae deletion strains, locus YGL086W, strain mad1, stronger effect = lower value 1.03 | S. cerevisiae deletion strains, locus YGL248W, strain PDE1, stronger effect = lower value 1.02 | S. cerevisiae deletion strains, locus YGR078C, strain PAC10, stronger effect = lower value 1.03 | S. cerevisiae deletion strains, locus YGR135W, strain pre9, stronger effect = lower value 1.02 | S. cerevisiae deletion strains, locus YGR252W, strain gcn5, stronger effect = lower value 1.09 | S. cerevisiae deletion strains, locus YHR030C, strain SLT2, stronger effect = lower value 1.02 | S. cerevisiae deletion strains, locus YHR079C, strain IRE1 (second series), stronger effect = lower value 1.02 | S. cerevisiae deletion strains, locus YHR094C, strain hxt1, stronger effect = lower value 1.02 | S. cerevisiae deletion strains, locus YHR129C, strain ARP1, stronger effect = lower value 1.02 | S. cerevisiae deletion strains, locus YHR200W, strain rpn10, stronger effect = lower value 1.02 | S. cerevisiae deletion strains, locus YIL066C, strain RNR3, stronger effect = lower value 1.04 | S. cerevisiae deletion strains, locus YIL073C, strain SPO22, stronger effect = lower value 1.09 | S. cerevisiae deletion strains, locus YIL125W, strain kgd1, stronger effect = lower value 1.03 | S. cerevisiae deletion strains, locus YIR030C, strain dcg1, stronger effect = lower value 1.02 | S. cerevisiae deletion strains, locus YJL095W, strain BCK1, stronger effect = lower value 1.02 | S. cerevisiae deletion strains, locus YJL134W, strain LCB3, stronger effect = lower value 1.02 | S. cerevisiae deletion strains, locus YJL168C, strain set2, stronger effect = lower value 1.03 | S. cerevisiae deletion strains, locus YJL187C, strain SWE1 (second series), stronger effect = lower value 1.03 | S. cerevisiae deletion strains, locus YJR043C, strain POL32, stronger effect = lower value 1.03 | S. cerevisiae deletion strains, locus YJR075W, strain HOC1, stronger effect = lower value 1.04 | S. cerevisiae deletion strains, locus YKL009W, strain mrt4, stronger effect = lower value 1.08 | S. cerevisiae deletion strains, locus YKL068W, stronger effect = lower value 1.04 | S. cerevisiae deletion strains, locus YKL085W, strain MDH1 (second series), stronger effect = lower value 1.07 | S. cerevisiae deletion strains, locus YKL085W, strain MDH1, stronger effect = lower value 1.07 | S. cerevisiae deletion strains, locus YKR001C, strain vps1, stronger effect = lower value 1.02 | S. cerevisiae deletion strains, locus YLR039C, strain RIC1, stronger effect = lower value 1.07 | S. cerevisiae deletion strains, locus YLR058C, strain SHM2, stronger effect = lower value 1.02 | S. cerevisiae deletion strains, locus YLR102C, strain apc9, stronger effect = lower value 1.02 | S. cerevisiae deletion strains, locus YLR262C, strain YPT6, stronger effect = lower value 1.09 | S. cerevisiae deletion strains, locus YLR268W, strain sec22, stronger effect = lower value 1.02 | S. cerevisiae deletion strains, locus YLR330W, strain CHS5, stronger effect = lower value 1.02 | S. cerevisiae deletion strains, locus YLR342W, strain FKS1 (second series), stronger effect = lower value 1.04 | S. cerevisiae deletion strains, locus YLR371W, strain rom2, stronger effect = lower value 1.04 | S. cerevisiae deletion strains, locus YLR418C, strain cdc73, stronger effect = lower value 1.04 | S. cerevisiae deletion strains, locus YML016C, strain PPZ1, stronger effect = lower value 1.02 | S. cerevisiae deletion strains, locus YML032C, strain rad52, stronger effect = lower value 1.03 | S. cerevisiae deletion strains, locus YML124C, strain tub3, stronger effect = lower value 1.02 | S. cerevisiae deletion strains, locus YMR078C, strain ctf18, stronger effect = lower value 1.06 | S. cerevisiae deletion strains, locus YMR223W, strain ubp8, stronger effect = lower value 1.02 | S. cerevisiae deletion strains, locus YMR263W, strain SAP30, stronger effect = lower value 1.02 | S. cerevisiae deletion strains, locus YMR307W, strain GAS1, stronger effect = lower value 1.03 | S. cerevisiae deletion strains, locus YNL067W, strain RPL9B, stronger effect = lower value 1.03 | S. cerevisiae deletion strains, locus YNL128W, strain TEP1, stronger effect = lower value 1.03 | S. cerevisiae deletion strains, locus YNL153C, strain GIM3, stronger effect = lower value 1.01 | S. cerevisiae deletion strains, locus YNL233W, strain BNI4, stronger effect = lower value 1.03 | S. cerevisiae deletion strains, locus YNL250W, strain rad50, stronger effect = lower value 1.03 | S. cerevisiae deletion strains, locus YNL271C, strain bni1, stronger effect = lower value 1.02 | S. cerevisiae deletion strains, locus YNL298W, strain CLA4, stronger effect = lower value 1.01 | S. cerevisiae deletion strains, locus YNL307C, strain MCK1, stronger effect = lower value 1.05 | S. cerevisiae deletion strains, locus YNL322C, strain KRE1, stronger effect = lower value 1.02 | S. cerevisiae deletion strains, locus YNR052C, strain pop2, stronger effect = lower value 1.03 | S. cerevisiae deletion strains, locus YOL006C, strain TOP1, stronger effect = lower value 1.2 | S. cerevisiae deletion strains, locus YOL012C, strain htz1 1.18 | S. cerevisiae deletion strains, locus YOL147C, strain pex11, stronger effect = lower value 1.02 | S. cerevisiae deletion strains, locus YOR061W, strain CKA2, stronger effect = lower value 1.02 | S. cerevisiae deletion strains, locus YOR069W, strain VPS5, stronger effect = lower value 1.01 | S. cerevisiae deletion strains, locus YOR136W, strain idh2, stronger effect = lower value 1.02 | S. cerevisiae deletion strains, locus YOR144C, strain elg1, stronger effect = lower value 1 | S. cerevisiae deletion strains, locus YOR184W, strain ser1, stronger effect = lower value 1.02 | S. cerevisiae deletion strains, locus YOR316C, strain cot1, stronger effect = lower value 1.02 | S. cerevisiae deletion strains, locus YPL055C, strain LGE1, stronger effect = lower value 1.05 | S. cerevisiae deletion strains, locus YPL241C, strain CIN2, stronger effect = lower value 1.02 | S. cerevisiae deletion strains, locus YPR119W, strain clb2, stronger effect = lower value 1.02 | S. cerevisiae deletion strains, locus YPR141C, strain kar3, stronger effect = lower value 1.02 | S. cerevisiae deletion strains, locus YPR163C, strain tif3, stronger effect = lower value 1.02 | S. cerevisiae deletion strains, locus YPR167C, strain met16, stronger effect = lower value 1.03 | S. cerevisiae deletion strains, strain wtn01, stronger effect = lower value 1.03 | S. cerevisiae strains, strain wild type, stronger effect = lower value 1.02
